DT40 TDP1 CPT = growth inhibition of DT40 Tdp1-/-;hTDP1 cells with camptothecin (screen for TDP1 inhibitors). Potency, µM (series often up to 46.2 µM), inactives show at the top dose activity change, negative = growth inhibition, hits mostly inhibitors. 420,000 compounds, 12% hits. chicken DT40 Tdp1-/-;hTDP1 cells + 20 nM CPT, ATP luminescence, 48 h. AID 686979; also: potency is read from the fitted curve at half-maximal effect; % is scaled to controls: 0 for no effect and ±100 for the full control effect; nearly all actives have a fitted effect of over 55% in size
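Chicken DT40 Tdp1-/- cells complemented with human TDP1, 400 cells/well, exposed to compounds plus 20 nM camptothecin for at least 48 h at 37 C; viability read as ATP content by CellTiter-Glo luminescence.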
IL-1B inflam inh = blocks inflammasome-driven IL-1 beta release | THP-1 LPS/ATP IL-1B secretion, AlphaLISA, 16 h; stronger effect = lower value | activity change, % at 57.5 µM | 360,000 compounds, 4.7% hits | AID 743279; in the data active = activity change below about -50%; inconclusive = mostly about -30% to -49%; also: % is scaled to controls: 0 for no effect and ±100 for the full control effect
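Secreted IL-1B measured by AlphaLISA bead assay after 16 h compound exposure of THP-1 cells; compounds (final up to 57.5 uM) added 1 h before LPS (250 ng/mL) and ATP (1.25 mM) stimulation; lower signal means less secretion.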
ClpP mod = qHTS Assay for Activators of ClpP. ATP-dependent Clp protease proteolytic subunit (Bacillus subtilis (strain 168)), P80244. purified B. subtilis ClpP, FRET peptide cleavage, 20 min. Potency, µM (doses to about 57.5 µM), inactives show at the top dose activity change, negative = active. 340,000 compounds, 1.9% hits. AID 651965, 2013; active = well fitted falling curve with a large enough effect; inconclusive = small, poorly fitted or top-dose-only effect; inactive = no such curve, though single readings can be large or run the other way; also: potency is read from the fitted curve at half-maximal effect; the source files actives as falling curves though it sought activators and does not explain the sign; nearly all actives have a fitted effect of over 65% in size
Target sequence (P80244 whole entry, looked up): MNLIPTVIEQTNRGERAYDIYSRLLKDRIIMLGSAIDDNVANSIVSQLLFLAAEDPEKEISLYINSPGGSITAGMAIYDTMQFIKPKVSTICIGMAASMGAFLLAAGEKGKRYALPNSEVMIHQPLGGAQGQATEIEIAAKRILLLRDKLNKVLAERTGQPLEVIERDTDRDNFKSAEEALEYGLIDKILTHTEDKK
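Purified B. subtilis ClpP, 10 microg/mL final in Tris/HCl pH8 with KCl, BSA, glycerol and Tween-20, cleaved an Abz/nitrotyrosine-quenched decapeptide. Fluorescence (ex 320, em 430) was read at 0 and 20 min at room temperature. Delta was normalized to 5.8 microM ADEP and DMSO/no-enzyme controls.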
DRD3 agonist = D3 dopamine receptor (human) agonism. AID 652048. 410,000 compounds, 0.58% hits. D3R DiscoveRx beta-arrestin cells, luminescence, 90 min. max activation, %; in the data active = max activation above about 30%; also: 0% is about no effect
Target sequence (P35462 whole entry, looked up): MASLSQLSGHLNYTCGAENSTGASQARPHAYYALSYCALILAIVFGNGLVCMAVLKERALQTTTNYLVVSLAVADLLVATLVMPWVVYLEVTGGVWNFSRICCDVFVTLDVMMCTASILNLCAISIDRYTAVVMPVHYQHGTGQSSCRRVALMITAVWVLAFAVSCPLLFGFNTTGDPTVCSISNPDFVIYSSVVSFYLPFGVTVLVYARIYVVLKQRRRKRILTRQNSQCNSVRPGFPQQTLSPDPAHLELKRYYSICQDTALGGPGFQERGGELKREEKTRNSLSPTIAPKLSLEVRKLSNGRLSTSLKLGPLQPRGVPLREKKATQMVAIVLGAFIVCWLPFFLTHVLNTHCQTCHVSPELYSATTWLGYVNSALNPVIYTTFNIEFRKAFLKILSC
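Agonist mode: compounds and dopamine controls were applied to plated cells for 90 min at 37 degrees C after an overnight attachment at 1500 cells/well. Luminescent read-out followed 30 - 60 minutes at room temperature with DiscoveRx detection reagent.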
DT40 TDP1 no CPT = qHTS for Inhibitors of human tyrosyl-DNA phosphodiesterase 1 (TDP1): qHTS in cells in absence of CPT; DT40 Tdp1-/- hTDP1 cells, no CPT, ATP luminescence, 48 h; 420,000 compounds, 15% hits; Potency, µM (doses to about 46.2 µM), inactives show top-dose activity change, negative = growth inhibition, hits mostly inhibitors; also: potency is read from the fitted curve at half-maximal effect; % is scaled to controls: 0 for no effect and ±100 for the full control effect; nearly all actives have a fitted effect of over 55% in size
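Growth of hTDP1-complemented DT40 Tdp1-knockout cells is measured by ATP luminescence after at least 48 hr compound exposure at 37 °C, with DMSO substituting for the 20 nM CPT used in the parallel screen.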
DRD3 antagonist = antagonists of human D3 dopamine receptor. P35462. D3R cells, DiscoveRx beta-arrestin luminescence, antagonist mode; stronger effect = lower value. max response, negative = inhibition, %. 360,000 compounds, 2.5% hits. AID 652054; in the data active = max response below about -50%; inconclusive = no clear call, values can overlap the other calls; also: % is scaled to controls: 0 for no effect and ±100 for the full control effect
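Cells expressing the human receptor were seeded at 1500 cells/well, incubated overnight at 37 degrees C in 5% CO2, then exposed to library compounds with dopamine controls for 90 minutes at 37 degrees C before luminescent detection.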
* marks the source's active call; other numbers are inactive results; u = inconclusive; x = not tested or not shown; [ ] = remark or other dose. An excerpt weighted towards active compounds, which were near 21% of everything screened. Unless noted, calls follow the shape of the dose curve; as a rule, active = well fitted inhibition curve with a large enough effect; inconclusive = small, poorly fitted or top-dose-only effect; inactive = flat fitted curve, though single readings scatter.

SMILES	DT40 TDP1 CPT	IL-1B inflam inh	ClpP mod	DRD3 agonist	DT40 TDP1 no CPT	DRD3 antagonist
CC1(c2ccc(OC(F)F)cc2)NC(=O)N(CC(=O)Nc2ccc(Cl)cc2F)C1=O (configuration not stated)	u	-16	x	-6	u	-8
Cc1ccc(-c2nn3c(C)nnc3c3ccccc23)cc1S(=O)(=O)NC(C)c1ccccc1 (configuration not stated)	u	-3	-10%	-11	18µM*	-54*
Cc1ccc(-n2ncc(C(=O)NC3CCCC3)c2C2CCN(C(=O)OC(C)(C)C)CC2)c(C)c1	u	x	2%	8	u	x
COc1ccc(CC(=O)Nc2ccc(C)c(S(=O)(=O)N3CCCCCC3)c2)cc1	u	u	0%	1	u	24
CC1(C)CC(=O)c2cc(OCC(=O)N3CCOCC3)ccc2O1	-12%	-1	28µM*	4	-1%	5
O=C(Nc1ccccc1F)c1ccc(CN2CCN(c3ccccc3)CC2)cc1	u	-14	-1%	-2	u	-54*
CSc1c(C#N)c(N)nc2sc(C(=O)c3ccccc3)c(N)c12	-2%	-73*	x	10	6%	-5
O=C(NCc1ccco1)Nc1ccc2nsnc2c1	18µM*	-75*	u	0	15µM*	-59*
NCC12CC3CC(C1)CC(c1ccc(Cl)cc1)(C3)C2	6.5µM*	-89*	0%	-1	6.5µM*	-5
COCCN1C(=O)/C(=C/c2ccc(OCc3ccc(C(=O)O)cc3)c(OC)c2)SC1=Nc1ccccc1	23µM*	-11	-1%	14	21µM*	35
COc1ccc(C(=O)c2ccc3oc(-c4ccc(OC)cc4)c(-c4ccc(O)cc4)c3c2)cc1	u	-19	-2%	16	9.2µM*	0
Cc1ccc(CCNC(=O)c2ccc3[nH]c(C)c(C)c3c2)cc1	u	x	-13%	2	-22%	x
Cc1cc(=O)n2[nH]c(-c3ccsc3-n3c(C)ccc3C)cc2n1	u	-4	1%	3	u	-11
N#C/C(=C\c1cccc([N+](=O)[O-])c1)c1ccccn1	-24%	-88*	x	-13	15µM*	-15
Cc1cccc(N(C(=O)c2snc(C(N)=O)c2N)C(C(=O)NCC2CCCO2)c2ccc(N(C)C)cc2)c1C (configuration not stated)	u	7	-2%	-16	u	27
Cc1ccc(Cn2nnc3c(=O)n(Cc4cccc(C)c4)cnc32)cc1	-9%	-11	-5%	-2	u	9
N#CC1(Cc2ccc([N+](=O)[O-])cc2)c2ccccc2C=CN1C(=O)c1ccccc1 (configuration not stated)	u	-20	-3%	4	15µM*	-1
COC(=O)N1CCC2(CCN(C(=O)Nc3cccc(C#N)c3)CC2)CC1	6%	x	x	x	-22%	x
C=CCn1c(SCC(=O)Nc2ccc(OC)cc2)nnc1-c1cnccn1	-2%	-3	x	4	-15%	1
CCOC(=O)CN1C(=O)N[C@@H](c2cccc(C(F)(F)F)c2)C(C(=O)OC)=C1C	-1%	22	0%	1	5%	-6
Nc1ccc(-c2nc3nc(N)nc(N)c3nc2-c2ccc(N)cc2)cc1	-6%	-29	x	8	-22%	-1
CC(C)(C)NC(=O)NC(=O)COC(=O)c1cccc(OC(F)F)c1	-9%	14	1%	-3	-6%	-25
CC1CCN(C(=O)CSc2nnc(Cc3cccn3C)n2CCc2ccccc2)CC1	16µM*	u	1%	-4	u	-12
O=C1ON=C(c2ccccc2)/C1=C/c1ccco1	u	19	0%	3	u	3
Cc1c(-n2cc(C(=O)c3cc(F)ccc3O)cc(C#N)c2=O)c(=O)n(-c2ccccc2)n1C	4%	-56*	x	2	-10%	12
SMILES	DT40 TDP1 CPT	IL-1B inflam inh	ClpP mod	DRD3 agonist	DT40 TDP1 no CPT	DRD3 antagonist
OCC1(Cc2ccccc2)CCN(C2CCN(c3ccc(F)c(F)c3)CC2)CC1	-29%	-118*	x	-18	12µM*	-2
CCCCNC(=O)c1cc2c(=O)n3cccc(C)c3nc2n(CCN2CCOCC2)c1=N	u	-2	13µM*	-1	u	1
CC(=O)c1ccc(S(=O)(=O)N2CCC(NC(=O)c3ccccc3)CC2)cc1	-8%	16	2%	4	-1%	10
Cc1ccc2cc(N)ccc2n1	4%	-4	x	0	-7%	-6
O=C(CNC(=O)C(c1ccccc1)c1ccccc1)OCC(=O)c1cccc2ccccc12	u	x	-3%	x	20µM*	x
CC(=O)NC(Cc1ccc([N+](=O)[O-])cc1)C(=O)NCC(N)C(=O)c1ccccc1 (configuration not stated)	22µM*	x	-1%	x	5.6µM*	x
C[C@@H]1C(=O)CC2C(C)(C)CCC[C@]2(C)[C@@]1(O)CCc1ccoc1 (some centres not stated)	-14%[9.04 µM]	x	x	x	-10%[9.04 µM]	x
CC1=C(C(=O)OCc2ccccc2)C(c2cccc(Cl)c2Cl)CC(=O)N1 (configuration not stated)	u	x	-2%	-15	-29%	x
O=C(c1ccc2c(c1)N(Cc1ccccc1)C(=O)c1ccccc1S2(=O)=O)N1CCc2ccccc21	4.1µM*	x	0%	2	3.3µM*	x
CCOc1ccccc1NC(=O)CCc1c(C)nc2c3cccnc3nn2c1C	u	x	28µM*	-12	u	x
CC(=O)N1c2ccc(S(=O)(=O)NCC3CCC(C(=O)N4CCC(C)CC4)CC3)cc2CC1C (configuration not stated)	u	-6	0%	-2	u	17
CCOC(=O)C1CCCN(C(=O)c2ccc3ccccc3c2)CC1 (configuration not stated)	u	17	-1%	6	u	28
CC(/C=N/Nc1nnc2c(n1)[nH]c1ccccc12)=C\c1ccco1	26µM*	31	1%	-3	u	-17
COc1cc(NS(=O)(=O)c2ccc(C)c(C)c2)c(OC)cc1Cl	18µM*	8	-3%	-2	u	-22
Cc1cccc(N(CC(=O)NCCSCc2ccccc2)S(C)(=O)=O)c1	-3%	12	1%	-3	u	7
O=C(CSc1nc2ccccc2c(=O)n1-c1ccccc1)NCc1ccco1	-28%	-13	-1%	-3	u	-4
COc1ccccc1CNC(=O)CCNC(=O)C1CCN(S(=O)(=O)c2ccccc2)CC1	-19%	21	1%	1	10%	15
Cc1ccccc1OCC(=O)NCC(c1cccs1)N1CCOCC1 (configuration not stated)	u	24	x	3	u	9
CCOc1ccc(-c2ncncc2-c2ccccc2OC)c(O)c1	13µM*	17	x	2	23µM*	44
Cc1nc(/C=C/c2ccccc2)cc(/C=C/c2ccccc2)n1	-22%	0	14µM*	-4	u	66
CC(Sc1nnc(Cc2ccccc2)o1)C(=O)NC1(C#N)CCCCC1 (configuration not stated)	-4%	-25	2%	-1	-30%	13
